Experimental data from the supplement of paper PMC10121225.

Test system: hN + hpA co-culture (H1 iNGN2 human neurons + human primary astrocytes)
Assay: presynaptic density (SYNAPSIN1 puncta per MAP2 neurite area), Z-score vs DMSO controls; higher = more presynaptic puncta (synapse-promoting)
Details: 3 µM; 72 h
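Also: immunostained co-cultures imaged by high-content microscopy, Z-score per plate against mean and SD of 0.1% DMSO wells, compounds added on differentiation day 18, analysed day 21.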

Row | SMILES | presynaptic density (Z-score)
1 | O=C1NC(=O)/C(=C/c2ccc(-c3ccc(F)cc3O)o2)S1 | 0.652
2 | O=C(CCCCCCC(=O)Nc1ccc([C@H]2O[C@@H](CSc3nc(-c4ccccc4)c(-c4ccccc4)o3)C[C@@H](c3ccc(CO)cc3)O2)cc1)NO [Tubacin] | 0.79
3 | OCCOc1ccc(/C(=C(/CCCl)c2ccccc2)c2ccccc2)cc1 [Ospemifene] | -0.588
4 | CCCCCCCCCCCC1=C(O)C(=O)C=C(O)C1=O | -0.826
5 | NC(=O)c1cnc(NC2CCCCC2N)nc1Nc1cccc(-n2nccn2)c1 (centres undefined) | -0.728
6 | C[C@@H]1CCN(C(=O)CC#N)C[C@@H]1N(C)c1ncnc2[nH]ccc12 | -0.892
7 | CC#CCn1c(N2CCC[C@@H](N)C2)nc2c1c(=O)n(Cc1nc(C)c3ccccc3n1)c(=O)n2C [Linagliptin] | 0.688
8 | NS(=O)(=O)c1ccc(NC(=O)Nc2ccc(F)cc2)cc1 | 0.585
9 | CN1CCN(c2nc(C3=C(c4c[nH]c5ccccc45)C(=O)NC3=O)c3ccccc3n2)CC1 [AEB071 (Sotrastaurin)] | -0.719
10 | Cc1nnc(C(=O)NC(C)(C)c2nc(C(=O)NCc3ccc(F)cc3)c(O)c(=O)n2C)o1 [Raltegravir (MK-0518)] | -0.683
11 | COc1cc(F)c(C(C)C)cc1-c1ccc(C(F)(F)F)cc1CN1C(=O)O[C@H](c2cc(C(F)(F)F)cc(C(F)(F)F)c2)[C@@H]1C [Anacetrapib (MK-0859)] | -0.588
12 | Nc1ccc(C(=O)O)c(O)c1 [Sodium 4-Aminosalicylate] | 0.294
13 | COc1cc(Br)c(Nc2nc(-c3c(C)nc4ncccn34)cs2)c(Br)c1 | -2
14 | Cc1ccc2nc(NC(=O)CSc3nc4c(c(=O)n3-c3ccccc3)SCC4)sc2c1 | -0.234
15 | C=C1C(=O)O[C@H]2[C@H]1CC/C(C)=C/CC[C@@]1(C)O[C@@H]21 [(-)-Parthenolide] | -0.888
16 | NC(=O)c1cccc(-c2cccc(OC(=O)NC3CCCCC3)c2)c1 | -1.17
17 | Cc1c(Cc2ccc3ccccc3n2)c2cc(F)ccc2n1CC(=O)O | -1.02

Row | SMILES | presynaptic density (Z-score)
18 | COc1ccccc1S(=O)(=O)Nc1ccc2c(c1)CN(C)C(=O)N2 | 0.796
19 | CCOC(=O)C1=C(N)Oc2ccc(Br)cc2C1C(C#N)C(=O)OCC (centres undefined) | 0.81
20 | CC1(C)CCC(CN2CCN(c3ccc(C(=O)NS(=O)(=O)c4ccc(NCC5CCOCC5)c([N+](=O)[O-])c4)c(Oc4cnc5[nH]ccc5c4)c3)CC2)=C(c2ccc(Cl)cc2)C1 | -1.11
21 | COC1CC2CCC(C)C(O)(O2)C(=O)C(=O)N2CCCCC2C(=O)OC(C(C)CC2CCC(OC(=O)C(C)(CO)CO)C(OC)C2)CC(=O)C(C)C=C(C)C(O)C(OC)C(=O)C(C)CC(C)C=CC=CC=C1C (centres undefined) [Temsirolimus (CCI-779] | 0.145
22 | CNCc1ccc(-c2cc(-c3nc(-c4ccc(S(=O)(=O)C(C)C)cc4)cnc3N)on2)cc1 | -1.03
23 | Cc1cc(-c2ccc(CC(=O)Nc3ccc(-c4cccnc4)cc3)cc2)ccn1 | 0.0884
24 | N#CSc1cc(SC#N)c(N)nc1N | -0.815
25 | CC(C)c1c(C(=O)Nc2ccccc2)c(-c2ccccc2)c(-c2ccc(F)cc2)n1CC[C@@H](O)C[C@@H](O)CC(=O)O | -2.01
26 | COc1cc2/c(=N/c3ccc(Br)cc3F)nc[nH]c2cc1OCC1CCN(C)CC1 [Vandetanib (ZD 6474)] | 0.993
27 | CC(C)(C)Cn1c(N)nc2ccc(-c3[nH]c(C(C)(C)C)nc3-c3ccc(F)cc3)nc21 | 0.191
28 | CC(C)C[C@H](NC(=O)CNC(=O)c1cc(Cl)ccc1Cl)B(O)O | -3.07
29 | CC1(C)CCC(c2ccc(Cl)cc2)=C(CN2CCN(c3ccc(C(=O)NS(=O)(=O)c4ccc(N[C@H](CCN5CCOCC5)CSc5ccccc5)c(S(=O)(=O)C(F)(F)F)c4)cc3)CC2)C1 | 0.29
30 | Cc1nnc(C(C)C)n1C1C[C@H]2CC[C@@H](C1)N2CC[C@H](NC(=O)C1CCC(F)(F)CC1)c1ccccc1 (stereo in doubt) [Maraviroc] | -1.28
31 | CN(c1ncccc1CNc1nc(Nc2ccc3c(c2)CC(=O)N3)ncc1C(F)(F)F)S(C)(=O)=O | -0.85
32 | Cc1cc([C@@H](C)Nc2ccccc2C(=O)O)c2nc(N3CCOCC3)cc(=O)n2c1 | -0.243
33 | CC1C(=O)OC2C(O)C34C5CC(C(C)(C)C)C36C(OC(=O)C6O)OC4(C(=O)O5)C12O (centres undefined) [Ginkgolide B] | -0.504
34 | S=C=Nc1cccc(NC(=S)NCCCCNC(=S)Nc2cccc(N=C=S)c2)c1 | 0.95
